Sampled rows, rich in hits. Any-hit rate of the full collection: about 15%.
Pf growth 48h: Primary qHTS for delayed death inhibitors of the malarial parasite plastid, 48 hour incubation; P. falciparum luciferase growth in erythrocytes, 48 h; Potency, µM (highest dose often 28.7 µM), for inactives: top-dose activity change, negative = inhibition, most hits filed as inhibitors; 310,000 compounds, 5.9% hits; also: potency is read from the fitted curve at half-maximal effect; % is scaled to controls: 0 for no effect and ±100 for the full control effect
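Firefly luciferase activity from engineered P. falciparum reports growth; inhibitors lower the luminescent signal. Cultures contained 2% hematocrit erythrocytes at 0.1% final parasitemia.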
SARS PLP yeast: qHTS of Yeast-based Assay for SARS-CoV PLP | 330,000 compounds, 0.19% hits | S. cerevisiae expressing SARS-CoV PLpro, growth rescue | Potency, µM (top dose mostly 32.9 µM), for the others: at the top dose activity, positive = growth rescue, hits mostly activators; calls by dose curve; also: potency is read from the fitted curve at half-maximal effect; 0% is about no effect; nearly all actives have a fitted effect of over 55% in size
HCMV inh: qHTS Assay for inhibitors of the human cytomegalovirus (HCMV) | AID 1259415, 2018 | 410,000 compounds, 4.5% hits | activity change, negative = inhibition, % at 57.5 µM | HFF cells, HCMV-luciferase reporter, 72 h; hits give low values; in the data active = activity change below about -60%; inconclusive = no clear call, values can overlap the other calls; inactive = above about -39%; also: % is scaled to controls: 0 for no effect and ±100 for the full control effect
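Steps: HFFs plated, 16 h 37C; compounds added; HCMV-luciferase added to MOI 1 PFU/cell; 72 h 37C; OneGlo reagent, 5 min room temperature; luminescence read, normalized to controls.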
HCV inh: qHTS Assay for Inhibitors of Hepatitis C Virus (HCV); Potency, µM (top dose mostly 41.8 µM), for inactives: at the highest dose activity change, negative = inhibition, actives largely listed as inhibitors; 340,000 compounds, 3.4% hits; Huh7.5.1 HCVcc-Cre infection, luciferase reporter, 44 h; AID 651820, 2012; also: potency is read from the fitted curve at half-maximal effect; % is scaled to controls: 0 for no effect and ±100 for the full control effect
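Reporter virus HCVcc-Cre (~0.5 moi) infects cells exposed to compound; seeding density 1,000 cells/well with 4 h settling beforehand. Luminescence, 15 sec read, taken 44 h post-infection following a 15 min RT substrate incubation.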
Sm TGR block: qHTS Assay for the Inhibitors of Schistosoma Mansoni Peroxiredoxins | AID 485364, 2010 | 360,000 compounds, 3% hits | purified TGR, DTNB reduction, TNB absorbance 405 nm | Potency, µM (series often up to 114 µM), inactives show at the top dose activity change, negative = inhibition, hits mostly inhibitors; also: potency is read from the fitted curve at half-maximal effect; % is scaled to controls: 0 for no effect and ±100 for the full control effect; nearly all actives have a fitted effect of over 60% in size
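First, TGR (20 nM dispensed) and NADPH were mixed with compound. Second, a 15 min room-temperature incubation followed. Third, further NADPH and then DTNB were added to start the reaction. Finally, TNB absorbance was monitored kinetically.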
Pf growth 96h: Primary qHTS for delayed death inhibitors of the malarial parasite plastid, 96 hour incubation | P. falciparum luciferase reporter growth, 96 h | Potency, µM (top dose mostly 28.7 µM), inactives show top-dose activity change, negative = inhibition, usual class: inhibitors | 320,000 compounds, 6.9% hits | AID 504834, 2011; also: potency is read from the fitted curve at half-maximal effect; % is scaled to controls: 0 for no effect and ±100 for the full control effect
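Luminescence readout: decreased luciferase signal marks inhibited growth of reporter-expressing P. falciparum in infected red cells (2% hematocrit, 0.05% parasitemia final), exposed to compound two generations (96 h, 37 C, 5% CO2).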
* marks the source's active call; other numbers are inactive results; ? = inconclusive; nt = not tested or not shown; + = active, no number; [ ] = dose if it differs, or a comment. Unless noted, calls follow the shape of the dose curve; as a rule, active = well fitted curve in the direction sought with a large enough effect; inconclusive = small, poorly fitted or top-dose-only effect, or another doubt; inactive = no such curve, though single readings can be large; an effect the other way counts as inactive or inconclusive.

SMILES | Pf growth 48h | SARS PLP yeast | HCMV inh | HCV inh | Sm TGR block | Pf growth 96h
O=[N+]([O-])c1cccc(-c2nc(-c3ccccc3)c(-c3cccs3)[nH]2)c1 | ? | -1% | -17 | -12% | 18% | ?
O=C(c1c[nH]c(C(=O)C(Cl)(Cl)Cl)c1)c1c(F)cccc1F | -5%[0.00184 µM] | -2% | -80* | 9% | 5% | ?
Nc1nc(Cl)nc2ncn(Cc3ccccc3)c12 | 0% | 3% | 4 | 21% | ? | 0%
COc1ccc(-c2cc(C(=O)O)c3c(C)nn(-c4ccccn4)c3n2)cc1 | 24% | 0% | 3 | 13% | -4% | 18%
CCCCn1c(-c2ccco2)nc2oc3ccccc3c(=O)c2c1=O | ? | 0% | -35 | 7% | -2% | 9.3µM*
O=C(N=Nc1c(O)n(Cc2ccccc2)c2ccccc12)c1cc2ccccc2cc1O | ? | 3% | -6 | ? | -21% | -4%
COC(=O)c1ccc(NC(=O)COc2ccc(N(C)S(=O)(=O)c3ccc(C)cc3)cc2)cc1 | ? | 6% | 0 | -28% | 4% | ?
c1ccc(-c2c[n+]3c(n2-c2ccccc2)SCC3)cc1 | 1.7µM* | 0% | -36 | -13% | -28% | 0.41µM*
CCOc1ccc(/C(O)=C2/C(=O)C(=O)N(c3nc(C)c(C)s3)C2c2ccco2)cc1 (stereo not given) | 44% | -5% | -90* | -9% | ? | 37%
CCCC(=O)N(CCN1CCOCC1)c1nc2c(OC)ccc(OC)c2s1 | 18% | -1% | 0 | 1% | -27% | 36%
COc1ccccc1-c1cnn(C(C)(C)C(=O)NCc2ccccc2Br)c1 | nt | nt | 11 | nt | nt | nt
COc1ccc(-n2c(N)c(C(=O)NCc3ccco3)c3nc4ccccc4nc32)cc1 | ? | 5% | ? | ? | 45µM* | ?
Cc1cc(C)c2cc(C(=O)Nc3ccccc3)[nH]c2c1 | ? | -1% | ? | ? | -11% | 8.3µM*
Cc1ccc(S(=O)(=O)c2nc(S(C)(=O)=O)sc2N2CCC(C)CC2)cc1 | ? | 0% | -36 | 7% | 1.8µM* | ?
O=C(c1cccc(F)c1)N1CCN(Cc2ccc3c(c2)OCO3)CC1 | ? | 9% | -7 | 1% | 7% | 19%
Cc1cc(OCC(=O)Nc2ccccc2N2CCCCC2)ccc1C(C)C | ? | -1% | -10 | ? | 0% | 10µM*
CC(=O)O[C@H]1[C@H]2O[C@]23[C@@H]2CC[C@]4(O)C[C@@H](O)CC[C@]4(C)C2CC[C@]3(C)[C@H]1c1ccc(=O)oc1 (stereo not given in full) | 20% | 5% | nt | 3.2µM* | -9% | -1%
CCN(CC(=O)Nc1sc2c(c1C#N)CCC(C)C2)CC(=O)NC1CCS(=O)(=O)C1 (stereo not given) | 0% | 0% | 29 | -6% | -24% | 12µM*
CCOc1cc(CNCCc2cccc(F)c2)ccc1OC | 8% | -4% | 19 | -16% | -25% | ?
COc1ccccc1N(C)S(=O)(=O)c1ccc(C(=O)Nc2cc(OC)c(OC)c(OC)c2)cc1 | nt | nt | -23 | ? | nt | nt
O=C(NC(=S)Nc1ccc(Oc2ccc(Cl)cc2)cc1)c1ccccc1 | -3% | 20% | -87* | ? | -17% | ?
COc1ccc(-c2noc(-c3csc([C@@H]4O[C@H](CO)[C@H](O)[C@H](O)[C@H]4O)n3)n2)cc1OC | nt | nt | 35 | nt | nt | nt
Cc1ccsc1C1CC(=O)OC2=C1C(=O)CC(C)(C)C2 (stereo not given) | -10% | -8% | nt | nt | 0% | 12%
COC(=O)c1[nH]c2ccccc2c1NC(=O)CN1CCC(C(N)=O)(N2CCCCC2)CC1 | 13µM* | 6% | -6 | -3% | -13% | nt
COc1ccccc1N1CCN(CCCNC(=O)c2cnn(-c3cccc(Cl)c3)c2C2CCN(C(=O)OC(C)(C)C)CC2)CC1 | nt | nt | -37 | nt | 3% | nt
SMILES | Pf growth 48h | SARS PLP yeast | HCMV inh | HCV inh | Sm TGR block | Pf growth 96h
CC(=O)Nc1cccc(NC(=O)CCNC(=O)c2ccccc2)c1 | 1%[0.00184 µM] | 8% | -14 | 3.2µM* | -24% | 9%
COCCCN(C(=O)c1ccccc1)c1nc(-c2ccc(OC)cc2)cs1 | ? | 7% | -21 | 13µM* | -5% | ?
O=C(Cc1cccc2ccccc12)NCC(=O)N1CCN(Cc2cccc(C(F)(F)F)c2)CC1 | -6% | -1% | -62* | 5.6µM* | 2% | -16%
O=C1Nc2c(c(=O)[nH]c(=O)n2Cc2ccccc2)C1(NS(=O)(=O)c1ccccc1)C(F)(F)F (stereo not given) | 76% | 1% | -24 | -1% | 4% | 15µM*
CC(=O)Nc1ccc(S(=O)(=O)N(C)c2ccc(OCC(=O)NCCc3ccccc3F)cc2)cc1 | nt | nt | -62* | ? | nt | nt
COc1ccc(CN(C)CC(=O)Nc2cccc(S(=O)(=O)N3CCCC3)c2)cc1F | nt | 1% | 0 | ? | nt | nt
CCOc1ccccc1NC(=O)N1CCN(S(=O)(=O)c2ccc3c(ccn3C)c2)CC1 | nt | nt | 5 | nt | 5% | nt
COC(=O)C1(C)NC(c2ccc(F)cc2)C2C(=O)N(c3ccc(C)cc3)C(=O)C21 (stereo not given) | -1% | -7% | 45 | 9% | ? | 2.3µM*
CCOCCOC(=O)CCSc1n[nH]c(=O)[nH]c1=O | 14% | -2% | -21 | 6% | 27% | 10µM*
Nc1nccc(/C=C/c2ccc(Cl)cc2)n1 | 241% | -2% | 80 | -26% | 12% | 106%
CCCCC(=O)N(C)c1c(CC)nc2c(OCC(=O)N(C)C)cccn12 | nt | nt | -5 | nt | nt | nt
CCOc1ccc2nc(NC(=O)CN3C(=O)C4CCCCC4C3=O)sc2c1 (stereo not given) | 37% | 1% | 18 | 5% | -15% | 37%
CCOC(=O)N/N=C\c1ccc(-c2cc(Cl)ccc2Cl)o1 | 5.2µM* | -1% | ? | -9% | nt | 22%
CCC(CO)(C(=O)OC1CC2CCC(C1)N2C)c1ccccc1 (stereo not given) | -20% | 6% | 49 | 16% | -17% | 12µM*
CCN(CC)C(=O)C1CCCN(C(=O)c2cc(COc3cccc(OC)c3)on2)C1 (stereo not given) | 20% | 2% | 26 | -13% | 3% | 9.3µM*
Cc1ccc2oc3c(c(=O)c2c1)C(c1ccc(F)cc1)N(Cc1ccc2c(c1)OCO2)C3=O (stereo not given) | nt | nt | -7 | nt | 3% | nt
CC(NC(=O)c1ccccc1Cl)NC(=O)c1ccccc1Cl | 11% | -2% | 59 | 15% | -23% | 10%
CCCN(CCC)CCNC(=O)C1CCN(c2nc3ccc(CC)cc3s2)CC1 | nt | nt | -98* | nt | -1% | nt
Cc1nc(-c2ccc(F)cc2)c(CC(=O)N(C)CC(=O)Nc2ccc(F)cc2)s1 | -21% | 1% | 1 | -2% | -13% | ?

Compound activity as filed in PubChem.
